TAG inh: triacylglycerol accumulation inhibition; H9c2 cells, Nile Red lipid (TAG) fluorescence; cells loaded with 200 µM oleic acid; inhibition, % at 12.5 µM; 0.66% of 230,000 active; AID 651582;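 active = pattern-corrected inhibition of lipid staining of at least 50% with the nuclear-stain viability signal not falling by more than 50%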;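 note: 0% = DMSO wells and 100% = triacsin C control wells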
iPSC survival up: increases survival of single human iPS cells; hiPSC single-cell survival, ATPlite luminescence; 100% = ROCK inhibitor wells, 0% = DMSO; survival enhancement, % at 20 µM; 0.044% of 360,000 active; in the data active = survival enhancement above about 18%;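 note: cells exposed to compounds for 16 hours before the ATP read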
beta cell repl: induces beta-cell replication in MIN6 cells. MIN6 cells proliferation, ATPlite luminescence, 48 h; cells starved in 0.2% serum; 100% = growth in 10% serum. 0.29% of 330,000 active. proliferation, % at 10 µM. AID 2380;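 active = compounds whose signal lies at least 3.5 SD above the mean of all wells on their plate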;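 note: 0% = DMSO-treated cells in low-serum medium and 100% = 10% serum control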
The depositor's hits bear a star; . = not tested or not shown; ! = not active in a repeat. Shown are actives, neighbours in structure and some others; about 0.71% of the full set was active somewhere.

SMILES | TAG inh | iPSC survival up | beta cell repl
CCCCCCC[C@@H](C/C=C/CCC(=O)N(C)C/C(=C/Cl)C/C(=C\C(=O)N1C[C@H](O)CC1=O)OC)OC | -12 | 3 | -5
CC1(C(=O)NCc2ccccc2Br)CCN1Cc1ccc(-c2ccccn2)cc1 (stereo unspecified) | -9 | 0 | .
O=S(=O)(c1cccnc1)N1CCCC(Nc2ccc(F)c(F)c2)C1 (stereo unspecified) | -7 | 2 | .
COc1nc(NCCc2ccc(OC)c(OC)c2)nc(OC)n1 | 4 | 0 | 1
COc1ccc(NC(=O)[C@@H]2O[C@H](CO)[C@H](O)[C@H](O)[C@H]2O)cc1F | -15 | -1 | .
Cc1cc(C(=O)CCl)c(C)n1CCc1ccc(F)cc1 | 45 | -1 | -6
CCOC(=O)C1CCCCN1Cc1ccc(F)c(Br)c1 (stereo unspecified) | . | 1 | -1
O=C(c1cccc(S(=O)(=O)N2CCc3ccccc32)c1)N1CCN(c2ccccc2)CC1 | 4 | 0 | -4
COc1ccc(C[C@H]2CN3C(=NC[C@@H]3Cc3ccccc3)N2CCNC(=O)c2ccc(C)c(Br)c2)cc1 | 120* | -5 | -8
O=S1(=O)CC(N2CCCCC2)CN1C1CCCCC1 (stereo unspecified) | . | -1 | .
Nc1ccc2cc3[nH]c4cc(N)ccc4c3nc2c1 | -132 | -4 | .
C[C@@H]1CN([C@H](C)CO)S(=O)(=O)c2ccc(C#CCN(C)C)cc2O[C@@H]1CN(C)Cc1ccccc1F | 7 | -1 | .
C(=N\NC1=Nc2cccc3cccc1c23)/c1ccccn1 | 51* | -2 | .
OC(c1cccc(Cl)c1)c1ncc(-c2ccccc2Cl)[nH]1 (stereo unspecified) | -3 | -1 | .
O=C(Cc1ccccc1)Nc1ccc2[nH]ncc2c1 | . | 2 | 1
CCS(=O)(=O)N1CCC(C(=O)NCc2ccco2)CC1 | . | -2 | 2
CN1C(=O)C(N=Nc2ccc([N+](=O)[O-])cc2)SC1=S (stereo unspecified) | -25 | -2 | .
CN(C)CCn1c2ccccc2c2nc3ccc([N+](=O)[O-])cc3cc21 | 56* | -1 | -4
COc1cccc2sc(Nc3nc(-c4ccncc4)cs3)nc12 | 57* | 0 | 0
Cc1ccc2nc(Cl)c3nnnn3c2c1 | 82 | 30* | -6
O=C(NC1CCCCC1)N(Cc1nc2ccccc2c(=O)[nH]1)C1CCCCC1 | 4 | 28* | -1
S=C(NN=C(c1ccccc1)c1ccccn1)N(Cc1ccccn1)Cc1ccccn1 | 62* | -2 | .
CC(Sc1nc(-c2ccccc2)c(-c2ccccc2)[nH]1)C(=O)NCC1CCCO1 (stereo unspecified) | 12 | 0 | .
Cc1ccccc1-c1cc2nc(NCc3ccccc3F)n(C)c(=O)c2s1 | 33 | -3 | .
C=CCNc1nc(NCCOC)c2sc(-c3ccccc3)cc2n1 | 5 | 3 | .
SMILES | TAG inh | iPSC survival up | beta cell repl
CCCCCCn1cc(CN2CC(N3CCN(Cc4ccccc4F)CC3)CS2(=O)=O)nn1 (stereo unspecified) | . | -1 | .
CC(C)CNC(=O)c1c2c(nc3ccccc13)-c1ccccc1CC2 | -21 | -4 | -4
O=C(CCl)N=c1sccn1Cc1ccc(Cl)cc1Cl | 59* | 0 | -5
O=C(NCC1CC1)c1ccc(-c2cn[nH]c2)c2ccoc12 | 18 | 43* | .
CN(C)CCCNc1cc(C(C)(C)C)nc2c(-c3ccc(Cl)cc3)cnn12 | 130 | -1 | -6
CCC(C)(C)c1ccc(Oc2ccc(N)cc2)cc1 | 69* | 0 | .
COc1ccc(NC(=O)c2cc3c(-c4ccc(OC)c(OC)c4)nn(C)c3s2)cc1OC | 79* | -2 | -4
COCCOC(=O)N1CCCCC1c1cc(C(=O)Nc2cccc3c2CCCC3)no1 (stereo unspecified) | -9 | -1 | .
COC(=O)c1cccc(NC(=O)NC23CC4CC(CC(C4)C2)C3)c1 | 3 | -2 | 0
O=C(c1ccc2c(=O)n3c(nc2c1)CCC3)N1CCN(S(=O)(=O)c2ccccc2Br)CC1 | 6 | 0 | .
COc1ccc(NC(=O)c2cc(C3CCCCN3C(=O)c3cc(OC)c(C)c(OC)c3)on2)c(C)c1 (stereo unspecified) | 8 | -2 | .
O=c1c(Br)c(Br)cnn1-c1ccccc1 | 90* | 0 | .
CCN(c1ccccc1)S(=O)(=O)c1ccc(NC(=O)c2nc(S(C)(=O)=O)ncc2Cl)cc1 | . | 9 | -7
CCN1C(=O)[C@H]2[C@@H](c3ccc(C)cc3)N[C@]3(CCCN(Cc4ccco4)C3=O)[C@H]2C1=O | -3 | 0 | .
CNC[C@@H]1Oc2cc(Br)ccc2S(=O)(=O)N([C@@H](C)CO)C[C@@H]1C | 2 | -3 | .
CCCCCc1cc(=O)oc2c(C(CCN3CCCCC3)c3cc(OC)c(OC)c(OC)c3)c(OC)cc(OC)c12 (stereo unspecified) | 80* | -3 | -9
CCOc1cc(/C=N/Nc2cc(C)nc(-n3nc(C)cc3C)n2)ccc1O | 68* | 0 | -7
Cc1cc(C(=O)CCl)c(C)n1CCc1ccc(Cl)cc1 | 59* | -2 | -6
CC(C)CN1CCN(C(=O)COC(=O)c2ccc(S(C)(=O)=O)c([N+](=O)[O-])c2)CC1 | 65* | 4 | .
Cc1ccc2c(c1)-c1c(cnn1CC(=O)O)CO2 | 1 | 3 | 4
CC(=O)Nc1ccc(CN(C)c2c(C)nc3ccc(C(=O)NCCCn4ccnc4)cn23)cc1 | 3 | 3 | .
C[C@H](CO)N1C[C@H](C)[C@@H](CN(C)C(=O)Nc2ccc(F)cc2)Oc2cc(Br)ccc2S1(=O)=O | 14 | -1 | .
CC(C)C[C@@H](CN1CCC[C@@H]1CN1C(=S)NC[C@@H]1Cc1ccc(O)cc1)N1C[C@H](Cc2ccc(O)cc2)N(CC2CCCCCC2)C1=S | . | -1 | .
CC[C@]12c3[nH]c4ccc(Cl)cc4c3CCN1C(=O)[C@@H](CC(=O)NCc1ccc(OC)c(OC)c1)C[C@@H]2C(=O)N1CCN(C(=O)C2CC2)CC1 | 18 | 0 | .
COc1cc(C2C(C#N)=C(N)Oc3cc(N)ccc32)cc(OC)c1OC (stereo unspecified) | 65* | -5 | -2
SMILES | TAG inh | iPSC survival up | beta cell repl
CC(C)C[C@H]1CNC(=S)N1CC1CCCN1C[C@H](CC(C)C)N1C[C@H](Cc2ccccc2)N(CC2CCCCCC2)C1=S (stereo partly specified) | -11 | -4 | .
COc1cccc(C(NC(C)=O)c2nc(-c3ccccc3)cs2)c1 (stereo unspecified) | 2 | -1 | .
COC(=O)c1sccc1NC(=O)c1cccc(OC)c1 | -11 | 1 | -2
COc1cc(/C=N/NC(=O)c2cccnc2)ccc1OCC(=O)Nc1c(C)cc(C)cc1C | . | 0 | -3
O=C(NCCNC(=O)c1ccc(-c2cc(Cl)ccc2Cl)o1)c1cnccn1 | 12 | 2 | .
CCOC(=O)C1=CCN(S(C)(=O)=O)C1c1ccc(C)cc1 (stereo unspecified) | . | 0 | .

Assay outcomes as filed in PubChem BioAssay.
